Marburg entry: blocks Marburg virus binding or cell entry. Marburg virus pseudotype entry/binding inhibition, cell-based. Potency, µM (series often up to 49.2 µM), without a hit: at the top dose activity change, negative = inhibition, usual class: inhibitors. 18,000 tested, 6.5% active. AID 720532
LASV entry inh: Lassa virus entry inhibition; Lassa virus pseudotyped entry inhibition, cell-based qHTS; Potency, µM (doses to about 49.2 µM), for the others: at the top dose activity change, negative = inhibition, hits mostly inhibitors; 18,000 tested, 4.1% active
Starred values were filed as active, the others as inactive; ? = inconclusive; . = not tested or not shown; ! = not active in a repeat; [ ] = remark or other dose. Hits are enriched below; roughly 8% of the tested compounds scored in any of these assays. The call rests on the fitted dose curve; tested in HEK293 cells. On the % scale 0 is the no-effect control and ±100 the full control effect; potency means the concentration at half of the fitted maximal effect.

SMILES | Marburg entry | LASV entry inh
O=C(O)c1ccc(CCN2CCN(CC=Cc3ccc(Cl)cc3)CC2)cc1 | 10.5% | 0.1%
Oc1ccc(Cl)c2cccnc12 | 12.7% | -0.9%
COC(=O)CC=C[C@@H](C)[C@H](OC)c1cc(F)ccc1Br | 59.2%[8.59 µM] | -9.8%[8.59 µM]
CCCCN(CC)CCOc1cccc2ccccc12 | 10µM* | ?
COc1cc(CN2CCOc3ccc(CN4CCN(CCO)CC4)cc3C2)ccc1F | 3.2% | 13.8%
COc1ccc(F)c(CN2CCOc3ccc(CN4CCC(Oc5cccnc5)CC4)cc3C2)c1 | ? | 5.9%
CN1C[C@H](C(=O)N[C@]2(C)O[C@@]3(O)C4CCCN4C(=O)[C@H](Cc4ccccc4)N3C2=O)C[C@@H]2c3cccc4[nH]cc(c34)C[C@H]21 (some centres undefined) | 12.6µM* | ?
COc1ccc(COc2cc(-c3cccc(OC)c3)nc3ccc(NC(=O)c4ccccc4)cc23)cc1 | ? | 10µM*
COc1ccc(COC(=O)NN=C2C[C@@H](O)[C@@H](O)[C@@H]3[C@H]4C(=O)N(c5ccc(F)cc5F)C(=O)[C@@H]4CC[C@H]23)cc1 | 30.1%[8.59 µM] | 1.33µM*
FC(F)(F)c1cccc(N2CCNCC2)c1 | 28.2µM* | 28.2µM*
O=C(O)c1cc(C(=O)O)c(C(=O)N(Cc2cccc(Oc3ccccc3)c2)[C@H]2CCCc3ccccc32)cc1C(=O)O | 7.3% | -6.1%
CCCCCCCCCCCCCCCCOCCOCCOCCOCCOCCOCCOCCOCCOCCOCCOCCOCCOCCOCCOCCOCCOCCOCCOCCOCCO | ? | 15.8µM*
CN(CCc1ccc(Cl)c(Cl)c1)CCN1CCCCCC1 | 10µM* | ?
CCCCCCCCN[C@@H](C)[C@H](O)c1ccc(SC(C)C)cc1 | 11.2µM* | -5.1%[17.8 µM]
CCOC(=O)CCN1C(=O)[C@@H]2[C@H]3[C@H](O)[C@H](O)CC(=NO[C@@H]4O[C@H](COC(C)=O)[C@@H](OC(C)=O)[C@H](OC(C)=O)[C@@H]4OC(C)=O)[C@H]3CC[C@H]2C1=O | -5.6%[8.59 µM] | -15.8%[8.59 µM]
O[C@@H]1C[C@H](c2ccccc2)N(CC2CCCCC2)C[C@@H]1n1cc(C2CC2)nn1 | -27.3% | -21.2%
CN1CCN(C2CN(Cc3ccccc3)S(=O)(=O)C2)CC1 (centres undefined) | 20.9% | 12.9%
CC[C@@H]1OC(=O)[C@H](C)[C@H](O[C@@H]2C[C@](C)(OC)[C@H](O)[C@H](C)O2)[C@H](C)[C@H](O[C@@H]2O[C@@H](C)C[C@@H](N(C)C)[C@@H]2O)[C@](C)(O)C[C@H](C)C(=O)[C@H](C)[C@H](O)[C@]1(C)O | 0.8%[17.8 µM] | 22.0%[17.8 µM]
